Screening results: PubChem, several laboratories
HIV RNase H inh = inhibitors of HIV-1 reverse transcriptase RNase H. RT-RNase H RNA/DNA duplex cleavage, fluorescence. actives 1.9% (n = 65,000). inhibition, % at 10 µM. P04585; in the data active means inhibition above about 50%
RmlC RmlD mix = mixture blocks RmlC and RmlD coupled enzyme activity | actives 0.39% (n = 110,000) | RmlC/RmlD coupled enzyme inhibition, 384-well mixture HTS | AID 1532 | inhibition, % at 5.5 µM; in the data active means inhibition above about 30%, passing the limit was not always enough
RmlCD fluor art = RmlC/RmlD fluorescence artifact, counter-screen; calls only; AID 1696; shares compounds with RmlC RmlD mix; RmlC/RmlD assay fluorescence artifact counter-screen; actives 96% (n = 360); call rule not given here;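 further: compound alone with no enzyme and no substrates present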
Active calls of the source: *; i = inactive; ? = inconclusive; . = not tested or not shown; + = active, no number. The full list was thinned out, with hits kept by preference.

SMILES	HIV RNase H inh	RmlC RmlD mix	RmlCD fluor art
CCOC(=O)c1c(N)sc2c1CCC(C)C2 (configuration not stated)	4.9	-10.6	.
CC(C)OCCCn1c(=NC(=O)c2ccncc2)c(C#N)cc2c(=O)n3ccccc3nc21	-2.4	115.0*	+
Fc1ccc(-n2nnnc2-c2cnc(-c3cccs3)nc2C(F)(F)F)cc1	.	-12.7	.
COCCN1C(=O)N[C@@H](c2cccs2)C(C(C)=O)=C1C	.	-14.6	.
O=c1cccc2n1Cc1cc3ccccc3nc1-2	.	55.5*	+
Cc1cc2c(C)c(C)c(=O)[nH]c2cc1N	.	45.2*	+
Cc1nn(C)c(Oc2ccccc2)c1CCNS(=O)(=O)c1ccccc1	.	-33.9	.
NNC(=O)c1ccccc1CO	.	-15.6	.
CCCCCn1c(=NC(C)=O)c(C#N)cc2c(=O)n3ccccc3nc21	-12.7	.	.
CC(O)[C@H]1CNC(=O)C(=O)N1CCc1cc(C(F)(F)F)cc(C(F)(F)F)c1 (some centres not stated)	.	-2.4	.
CCSc1nc2c(sc3ccccc32)c(=O)n1C(C)C	.	38.2	.
O=C1COc2ccc(C(=O)c3ccccc3C(=O)NCc3ccccc3)cc2N1	.	-0.1	.
CCOC(=O)c1cc2c(=O)n3cccc(C)c3nc2n(Cc2ccco2)c1=NC(=O)c1ccccc1	.	36.2*	+
Cc1ccc(Nc2[nH]c(=O)c3ccccc3c2C(=O)c2ccccc2)cc1	.	4.5	.
C=C(C)CSc1nc2c(cc1C#N)CCC2	-51.5	6.9	.
COCC(=O)Nc1ccc(-c2cn3cccnc3n2)cc1	-14.1	95.7*	+
COc1ccc(-n2nc(C(=O)NCC(=O)NCc3ccco3)c3ccccc3c2=O)cc1	-9.6	11.4	.
CN(CC(=O)NCc1ccncc1)S(=O)(=O)c1ccc(F)cc1	.	12.8	.
Cc1c(N(C)C)nc2ccccc2c1N	3.4	11.5	.
CCOc1cc(/C=C2/C(=N)N3C=CSC3=NC2=O)ccc1OCCCOc1ccccc1C	.	40.1*	+
CCN(CC)C(=O)c1cnn(-c2ccccc2)c1NC(=O)c1ccccc1F	.	-7.9	.
CN(c1ccccc1C(=O)N1CCN(c2ccccc2)CC1)S(C)(=O)=O	.	4.2	.
O=C(NNC(=O)c1ccccc1Br)c1ccc(SCC2CCCO2)c([N+](=O)[O-])c1 (configuration not stated)	.	-7.8	.
CCCC(c1nnnn1CCc1ccccc1)N1CCC(C(N)=O)CC1 (configuration not stated)	.	12.2	.
O=C(Oc1cc2oc(=O)c3c(c2cc1Cl)CCCC3)c1ccco1	-0.1	140.9*	+
SMILES	HIV RNase H inh	RmlC RmlD mix	RmlCD fluor art
O=C(CSc1nnnn1-c1ccccc1)Nc1nsc(-c2ccccc2)n1	-6.3	11.0	.
COc1ccc(C(CC(=O)O)NC(=O)c2ccccc2[N+](=O)[O-])cc1 (configuration not stated)	.	4.4	.
CC1CN(c2oc(-c3cccs3)nc2C#N)CC(C)O1 (configuration not stated)	-6.4	74.6*	+
Cc1cccn2c(=O)c3cc(C#N)c(=NC(=O)c4ccncc4)n(Cc4ccco4)c3nc12	-2.9	.	.
O=C(CN1CCN(S(=O)(=O)c2ccc(Cl)cc2)CC1)Nc1ccc2c(c1)OCCO2	-7.0	-13.7	.
COc1ccc2cc3cc(C(=O)NCCCN4CCOCC4)oc3nc2c1	-13.3	43.2*	+
OCC[C@H]1C[C@@H](O)[C@H](O)[C@]2(CCCO2)O1	.	-31.2	.
O=C(N[C@@H](Cc1ccccc1)C(=O)O)c1ccncc1	.	-4.3	.
COc1ccc(CNC(=O)c2sc(=S)n(-c3ccc(OC)cc3)c2N)cc1	.	8.7	.
COc1cc2[nH]c(=O)n(CCCC(=O)N3CC=C(c4ccccc4)CC3)c(=O)c2cc1OC	-31.6	52.4*	i
CC(=O)N(Cc1cc(=O)[nH]c2ccccc12)c1ccccc1	-3.9	-8.2	.
CC(C)CC(=O)Nc1nc(=S)ss1	.	1.6	.
CC(C)c1nc2sc3c(NCc4ccco4)ncnc3c2c2c1COC(C)(C)C2	28.3	-18.5	.
Nc1ccc(-c2nc3ccc(N)cc3o2)cc1	-12.2	103.9*	+
N#Cc1nc(-c2cccs2)oc1NCCCN1CCOCC1	-8.3	66.7*	+
COC(=O)c1cc2c(=O)n3ccccc3nc2n(Cc2cccnc2)c1=N	-7.6	14.2	.
O=C(Nc1ccc(Cl)c(C(F)(F)F)c1)[C@@H]1CC=C[C@@H]2CCN(C3CC3)C(=O)[C@@H]21	.	-7.9	.
COc1ccc(-n2c(O)cnc2Nc2nc(C)cc(C)n2)cc1OC	.	12.7	.
Cc1ccc(-n2c(=O)c(C#N)cc3c(=O)n4cccc(C)c4nc32)cc1	.	i	.
CCCCn1c(=O)nc2n(-c3ccccc3)c3ccccc3cc-2c1=O	.	37.1*	+
CCOCC(=O)Nc1cc(-c2cn3cccnc3n2)ccc1C	-14.8	107.3*	+
O=c1[nH]cnc2cc(-c3ccccc3)sc12	-3.7	1.0	.
C=CCn1c(SCC(=O)Nc2ccc3c(c2)OCO3)nc2ccccc2c1=O	-5.6	-12.3	.
Cc1ccccc1OCc1nc(-c2ccc(NC(=O)c3ccco3)cc2)no1	26.3	4.4	.
Fc1ccc(-c2nnc3sc(C4COc5ccccc5O4)nn23)cc1 (configuration not stated)	-15.3	-27.8	.
SMILES	HIV RNase H inh	RmlC RmlD mix	RmlCD fluor art
COc1ccccc1NC(=O)CSc1nnc(COc2ccc(Cl)cc2)n1Cc1ccco1	-9.1	-4.0	.
COc1ccc(CN(CC2CCCO2)C(=O)CN2C(=O)COc3ccccc32)cc1OC (configuration not stated)	.	7.0	.
N#Cc1nc(-c2cccs2)oc1NCC1CCCO1 (configuration not stated)	-6.6	107.4*	+
Cc1ccc(Oc2nccc(-c3ccc(Cl)cc3)n2)cc1	.	0.4	.
Cc1ccc(O)c(C(=O)c2cnc3c(c2)CN(C)C(=O)N3)c1	.	10.0	.
C=CCn1c(=O)c(C#N)cc2c(=O)n3ccccc3nc21	-12.8	57.8*	+
COc1ccc(NC2CS(=O)(=O)CC2NCc2ccccc2)cc1 (configuration not stated)	.	3.5	.
COc1ccc(-c2cc3nc[nH]c(=O)c3s2)cc1	.	50.9*	+
N=c1c(C(=O)NCc2ccc(F)cc2)cc2c(=O)n3ccccc3nc2n1Cc1cccnc1	.	52.7*	+
CC(C)(C)OC(=O)CC[C@@H](C(=O)N1CCN(C(=O)OC(C)(C)C)CC1)n1cc(C(CO)NC(=O)OC(C)(C)C)nn1 (some centres not stated)	.	12.8	.
NS(=O)(=O)c1ccc(N2N=C(c3ccccc3)CC2c2ccc(F)cc2)cc1 (configuration not stated)	.	148.9*	+
CCOc1ccc(-c2cc(C(=O)O)c3ccccc3n2)cc1	.	31.5*	+
COc1ccc(C#Cc2c(-c3ccsc3)oc3ccc(-c4cc(OC)c(OC)c(OC)c4)cc23)cc1	.	59.7*	+
Cc1cc(NCCN2CCOCC2)n2c(nc3ccccc32)c1C#N	4.8	20.5	.
N#Cc1c(-c2ccco2)cc(-c2cccnc2)nc1N	-22.4	?	.
